Source: PubChem
The list is not random: actives were taken first. Their share in the collection is about 2.6%.
APOBEC3G inh: APOBEC3G (human) deaminase inhibition; recombinant A3G, ssDNA deamination FAM/TAMRA fluorescence; AID 493012; Q9HC16; inhibition, % at 20 µM; 330,000 tested, 0.28% active;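 active means inhibition of at least 40% at 20 µM, with no more than 30% in the related APOBEC3A deaminase screen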
PABP polyA inh: blocks human PABP binding to poly(A) RNA; fluorescence polarization; P11940; 290,000 tested, 1% active; calls only at 35 µM;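 further: calls also rest on retests at 20 µM and on dose response follow-up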
eIF4H inh: inhibitors of RNA binding by human eIF4H; eIF4H fluorescence polarization binding assay; inhibition, % at 35 µM; 290,000 tested, 0.94% active;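 further: calls also rest on retests at 20 µM and on dose response follow-up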
MLLE-PAM2 inh: inhibitors of microRNA-mediated deadenylation, human PABP1 MLLE binding; GST-MLLE / FITC-PAM2 fluorescence polarization; P11940; inhibition, % at 20 µM; 360,000 tested, 0.36% active; in the data active means inhibition above about 35%, passing the limit was not always enough
APOBEC3A inh: inhibitors of human APOBEC3A DNA deaminase; recombinant A3A, FAM/TAMRA ssDNA deamination fluorescence; inhibition, % at 20 µM; 330,000 tested, 0.41% active; AID 493011;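 active means at least 40% inhibition at 20 µM here, with at most 30% in a related deaminase screen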
PHOSPHO1 block: blocks human PHOSPHO1 phosphatase activity; Q8TCT1; recombinant PHOSPHO1, absorbance phosphatase assay; 290,000 tested, 1.1% active; inhibition, % at 13.3 µM; in the data active means inhibition above about 60%
Target sequence (Q8TCT1 whole entry, looked up): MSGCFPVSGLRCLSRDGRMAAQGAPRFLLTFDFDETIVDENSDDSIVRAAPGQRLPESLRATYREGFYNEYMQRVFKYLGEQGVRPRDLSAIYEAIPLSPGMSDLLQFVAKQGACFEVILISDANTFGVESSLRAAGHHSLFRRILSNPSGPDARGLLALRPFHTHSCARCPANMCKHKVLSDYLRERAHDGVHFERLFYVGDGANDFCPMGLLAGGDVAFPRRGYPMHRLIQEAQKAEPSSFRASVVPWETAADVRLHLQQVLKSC
Numbers stand for hits; . = inactive; ? = inconclusive; / = not tested or not shown; + = active, no number. Unless noted, how the calls were made is not given here.

SMILES	APOBEC3G inh	PABP polyA inh	eIF4H inh	MLLE-PAM2 inh	APOBEC3A inh	PHOSPHO1 block
COCC(C)n1c(SCC(=O)Nc2sccc2C(N)=O)nc2ccccc2c1=O (stereo unspecified)	.	/	/	.	.	/
CCCCN(C(=S)NC(=O)c1ccccc1)c1c(N)n(Cc2ccccc2)c(=O)[nH]c1=O	.	.	.	37	.	.
CCN(C(=O)COC(=O)/C=C/c1ccc(OC(F)F)c(OC)c1)C1CCS(=O)(=O)C1 (stereo unspecified)	.	/	/	.	.	/
Cc1ccc(OCc2nnc(SCC(=O)O)n2-c2ccccc2)cc1	.	/	/	.	.	/
CCCCCNc1nc(NCCCO)c(C#N)c2c1CN(C)CC2	.	.	.	.	.	.
Cc1cccc(/N=C/c2c(O)cc(C)oc2=O)n1	.	+	78	.	.	.
CCC(C)NC(=O)CC(C)C (stereo unspecified)	.	.	.	.	.	.
CCn1c(C)c(C(C)=O)c(N2CCN(c3ccc(OC)cc3)CC2)nc1=S	.	.	.	.	.	.
COCc1ccc(CN2CCc3c([nH]c4ccccc34)C2CC(C)C)o1 (stereo unspecified)	.	+	.	.	.	.
CCN(CC)S(=O)(=O)c1ccc(OC)c(NC(=O)c2ccc(-n3cncn3)c([N+](=O)[O-])c2)c1	.	/	/	.	.	/
COc1ccc(OC)c(S(=O)(=O)N(C(C)=O)c2ccc3oc(=O)sc3c2)c1	.	.	.	.	.	.
CCOC(=O)c1ccc(NS(=O)(=O)c2ccc3[nH]c(=O)[nH]c3c2)cc1	.	.	.	.	.	63.2
CC(C)C(NC(=O)c1ccccc1)C(=O)NC1=NCCS1 (stereo unspecified)	.	.	.	44	.	.
CC(C)C(=O)N(c1ccc2oc(=O)sc2c1)S(=O)(=O)c1ccccc1	.	.	.	.	.	92
COc1ccc(OCCc2nnc(N)s2)cc1	.	.	.	.	.	62
COc1ccc(NS(=O)(=O)N2CCCCC2)cc1	/	/	/	.	/	/
CCOc1ccc2c(c1)C(=NNC(=O)c1ccccn1)c1cc(OCC)ccc1-2	/	/	/	.	/	/
CCOC(=O)c1cnc2ccc(Cl)cc2c1NCCN(C)C	.	.	?	42	.	.
CCC1(CC)NC(=O)N(CC(=O)Nc2sc3c(c2C(N)=O)CCC3)C1=O	.	+	79	.	.	.
COc1ccc(CC(=O)OCn2nnc3ccccc3c2=O)cc1OC	.	+	92	.	.	.
CCN(C(=O)CN1CCCc2ccccc21)c1c(N)n(Cc2ccccc2)c(=O)[nH]c1=O	/	+	99	/	/	.
CC1=C([N+](=O)[O-])C(c2ccccc2Cl)NC(=O)N1C (stereo unspecified)	.	.	.	.	.	60.0
O=C1NC[C@H](Cc2ccccc2)N(CC2CCN(CCCCc3ccccc3)CC2)C1=O	/	/	/	.	/	/
CCn1c(SCC(=O)c2[nH]c(C)c(C(C)=O)c2C)nnc1-c1ccccc1	.	.	.	.	.	75
O=C(CCl)Nc1nc(-c2ccco2)c(-c2ccco2)s1	.	.	.	.	.	.
SMILES	APOBEC3G inh	PABP polyA inh	eIF4H inh	MLLE-PAM2 inh	APOBEC3A inh	PHOSPHO1 block
CC(Cc1c[nH]c2ccccc12)C(=O)NCc1ccco1 (stereo unspecified)	.	.	99	.	.	.
Cn1c(=O)c2cc(NC(=O)NCCc3ccccc3)ccc2n1Cc1ccc(F)cc1	/	/	/	.	/	/
COc1ccc(/C=N/NC(=O)c2c(Br)cnn2C)c2ccccc12	.	.	.	.	.	.
Cc1cc2nc(CCN(Cc3cccnc3)C(=S)Nc3ccccc3)[nH]c2cc1C	.	.	.	.	.	92
COc1ccc(NC(=O)CSCC(=O)Nc2cc(Cl)ccc2N2CCCC2)cc1	.	.	.	.	.	.
COc1cccc(C2=NOC(C(=O)NCc3ccccn3)C2)c1 (stereo unspecified)	.	.	.	.	.	60
Cc1nnsc1C(=O)NNc1ccc(C(C)C)cc1	.	.	.	.	.	.
Cc1ccccc1-c1cnc2c(c1)C(=O)N([C@H](C)CO)C[C@@H](C)[C@H](CN(C)C(=O)c1ccncc1)O2	/	/	/	.	/	/
CN1c2ccccc2C(O)=C(C(=S)Nc2ccc(F)c(Cl)c2)S1(=O)=O	.	.	.	48	.	.
